KDM5B inh – inhibitors of human KDM5B histone demethylase | Q9UGL1 | Potency, µM (series often up to 57.7 µM), most hits filed as inhibitors | KDM5B demethylase, FDH-coupled NADH fluorescence (FDH is formaldehyde dehydrogenase) | 220,000 tested, 2.6% active | AID 1347165; active = well fitted inhibition curve with a large enough effect; also: 0% is about no effect; nearly all actives have a fitted effect of over 70% in size
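Coupled FDH/NAD⁺ fluorescence readout. KDM5BΔAP 200 nM final; compound titration, 10 min RT preincubation; substrate mix 12.5 µM H3K4me3, 25 µM 2-OG, 50 µM Fe(II), 100 µM ascorbate, 0.25 mM NAD⁺, 0.25 U/mL FDH; ΔRFU over 30 min.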
Starred values were filed as active, the others as inactive; i = inactive. This excerpt belongs to a sample that is enriched for hits. Potency is read from the fitted curve at half-maximal effect.

SMILES | KDM5B inh
CCOc1ccc(NC(=O)Cn2ccn3nc(-c4ccccc4)c(CO)c3c2=O)cc1 | i
COc1ccc(Cl)cc1NC(=O)c1nc2ccccc2nc1N1CCCC1 | i
Cc1ccc(CNC(=O)Cn2c(N3CCc4ccccc4C3)nc(C)cc2=O)cc1 | 28.2µM*
O=C(c1ccc(Cl)c(Cl)c1)N1CCN(Cc2cc(=O)n3ccsc3n2)CC1 | i
Cc1cc(C)c(NC(=O)CNC(=O)c2cc3ccc(F)cc3nc2C)c(C)c1 | i
Cc1nc2cc(F)ccc2cc1C(=O)N1CCN(S(=O)(=O)c2ccc(C#N)cc2)CC1 | i
N#Cc1ncn(CCC(=O)Nc2c(Cl)cccc2Cl)n1 | i
O=C(NCc1nnc2ccc(-c3ccccc3)nn12)c1cc(Cl)ccc1F | 25.1µM*
Cc1ccc(S(=O)(=O)Nc2ccc3oc(C)nc3c2)cc1 | i
CCCC(C)N1CC2(CCN(C(=O)c3cc(Cl)ccc3C)CC2)OC1=O (stereo not given) | i
CCOCC(=O)N1CCC(Nc2cccn3ncnc23)CC1 | 15.8µM*
Cc1c(-c2ccccc2F)[nH]c2ccc(CNC(=O)CC3CCC(=O)N3)cc12 (stereo not given) | 31.6µM*
COc1ccccc1-c1cnc(NC(=O)c2cnccn2)c2c1CCO2 | 35.5µM*
Cc1ncc(CO)c(CN2CCCC3(Cc4ccccc4CNC3=O)C2)c1O (stereo not given) | 79.4µM*
CCn1cc(CN2CCN(C(=O)c3cccs3)CC2)ccc1=O | 11.2µM*
CCN1CCN(C(=O)c2cccs2)CC1 | i
C[S+](=O)([O-])c1ccc(-c2cc(C(=O)NCCc3ccc(Cl)cc3)nn3cccc23)cc1 | i
O=C(C1CCCN(c2nc3ncccc3o2)C1)N1CCOCC1 (stereo not given) | 39.8µM*
Cc1cc(C)c(CNC(=O)c2nc(-c3cccc(F)c3)cc3c2ccn3C)c(=O)[nH]1 | i
Cc1cn2nc(C(=O)NC(C)CCc3ccccc3)cc2c(N2CCCC2)n1 (stereo not given) | i
COCCN(C)C[C@@H]1CN(C(=O)c2ccc(-c3ccccc3)n2C)C[C@@H]1CO | i
CC(=O)Nc1ccc(Cl)c(NC(=O)c2nn(-c3ccccc3)c(=O)c3ccccc23)c1 | i
COc1cccc(Nc2ncc3c(n2)C(C)(C(=O)NCCc2ccccn2)CC3)c1 (stereo not given) | i
CCn1ncc(CN(C)C(=O)CC2C(=O)NCCN2C(C)C)c1C (stereo not given) | 31.6µM*
Cc1ccc(NC(=O)N[C@H]2C[C@@H](c3nc(-c4ccccn4)no3)N(C)C2)cc1 | i
SMILES | KDM5B inh
CC1=C[C@@H](CN2C(=O)C(C)=C(C)C2=O)[C@H](C(C)C)C[C@H]1Cc1nc2ccc(C)cc2[nH]1 | i
Cn1nccc1C(=O)N1CCC(OC2CCN(Cc3cccnc3)CC2)CC1 | i
Cc1cc(F)ccc1-c1[nH]nc2ncc(-c3cnn(C)c3)nc12 | i
CCCN1CCN(c2ncnc3sc(C(=O)Nc4c(C)cc(C)cc4C)c(C)c23)CC1 | i
CCN1CCCCC12Cc1ccccc1CN(C(C)=O)C2 (stereo not given) | i
COc1ncccc1-c1ccnc(-c2nnc(C)n2C2CCCCC2)c1 | 28.2µM*
CCC1CCc2c(sc(NC(=O)COCC(=O)O)c2C(=O)NCc2ccc(C)cc2)C1 (stereo not given) | i
Cc1ccc(-c2noc(-c3nc(Cc4ccccc4)no3)n2)cc1 | i
COCCCNC(=O)c1c(C)noc1-c1cc(OC)cc(OC)c1 | i
CC(=O)NC1(C)CCCN(Cc2ccc(Oc3ccccc3)cc2)C1 (stereo not given) | i
COCc1cc(=O)n(CC(=O)Nc2ccc(Br)cc2)c(N2CCOCC2)n1 | i
CN1CC(=O)N(C2CCNCC2)Cc2c(NCC(C)(C)C)ncnc21 | i
O=C(O)/C=C/c1ccc(SC(F)F)cc1 | i
O=C(NCc1ccccc1)c1cc(Sc2cccc(Cl)c2)nc2ccccc12 | i
Clc1ccc(SCc2nc(NC3CCCc4ccccc43)c3c4c(sc3n2)CCC4)cc1 (stereo not given) | i
O=C(Nc1nn(Cc2ccc(F)cc2)cc1Cl)c1nc2ncccn2n1 | i
CC(C)NC(=O)c1ccc(-c2ccc(N3CCCCCC3)nc2)cc1 | i
Cn1c(=O)[nH]c(=O)c2c1nc(N1CCN(C/C=C/c3ccccc3)CC1)n2Cc1ccc(Cl)cc1 | i
CC(=O)NC1(C)CCCN(Cc2cccc(Nc3ccncc3)c2)C1 (stereo not given) | i
O=C1Cc2cc(C(=O)NCCc3ccc4c(c3)OCO4)ccc2N1 | i
COc1ccc(C(=O)N2CCn3nc(C(O)CS(C)(=O)=O)cc3C2)cn1 (stereo not given) | i
CCCc1cc(=O)[nH]c(SC(C)C(=O)NC)n1 (stereo not given) | i
O=C(O)CSCc1c[nH]c2ccccc12 | i
O=S(=O)(N1CCCCC1)N1CCCC(c2nc3ccccc3o2)C1 (stereo not given) | i
Cc1ccc(C)c(-n2c(Cc3cc(=O)[nH]c(=O)[nH]3)nnc2SCC(=O)c2ccccc2)c1 | i
Cc1ncsc1CN1CCC2(CC1)CN(C1CCC1)CC2CO (stereo not given) | i
COC(=O)c1ccccc1-c1ccc(/C=C(/C#N)c2nc3ccc(C)cc3[nH]2)o1 | i
N#C/C(=C/c1cccc(F)c1)C(=O)c1c[nH]c2cc(F)ccc12 | i

Bioassay records as filed in PubChem BioAssay.
